# Assay outcomes as filed in PubChem.
# Rows were chosen to be rich in hits. Some 1.6% of all compounds tested hit in one or more screens of this group.
# KCNQ2 block: inhibitors of rat KCNQ2 potassium channel; CHO-K1 KCNQ2, FluxOR thallium flux, 20 min; stronger effect = lower value; B-score at 10 µM; 310,000 compounds, 1.1% hits;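 active = fluorescence ratio B-score at most minus 3 library SDs, with starting brightness B-score within 2 library SDs, cut at about -5.5 in these data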
# Target sequence (O88943 whole entry, looked up): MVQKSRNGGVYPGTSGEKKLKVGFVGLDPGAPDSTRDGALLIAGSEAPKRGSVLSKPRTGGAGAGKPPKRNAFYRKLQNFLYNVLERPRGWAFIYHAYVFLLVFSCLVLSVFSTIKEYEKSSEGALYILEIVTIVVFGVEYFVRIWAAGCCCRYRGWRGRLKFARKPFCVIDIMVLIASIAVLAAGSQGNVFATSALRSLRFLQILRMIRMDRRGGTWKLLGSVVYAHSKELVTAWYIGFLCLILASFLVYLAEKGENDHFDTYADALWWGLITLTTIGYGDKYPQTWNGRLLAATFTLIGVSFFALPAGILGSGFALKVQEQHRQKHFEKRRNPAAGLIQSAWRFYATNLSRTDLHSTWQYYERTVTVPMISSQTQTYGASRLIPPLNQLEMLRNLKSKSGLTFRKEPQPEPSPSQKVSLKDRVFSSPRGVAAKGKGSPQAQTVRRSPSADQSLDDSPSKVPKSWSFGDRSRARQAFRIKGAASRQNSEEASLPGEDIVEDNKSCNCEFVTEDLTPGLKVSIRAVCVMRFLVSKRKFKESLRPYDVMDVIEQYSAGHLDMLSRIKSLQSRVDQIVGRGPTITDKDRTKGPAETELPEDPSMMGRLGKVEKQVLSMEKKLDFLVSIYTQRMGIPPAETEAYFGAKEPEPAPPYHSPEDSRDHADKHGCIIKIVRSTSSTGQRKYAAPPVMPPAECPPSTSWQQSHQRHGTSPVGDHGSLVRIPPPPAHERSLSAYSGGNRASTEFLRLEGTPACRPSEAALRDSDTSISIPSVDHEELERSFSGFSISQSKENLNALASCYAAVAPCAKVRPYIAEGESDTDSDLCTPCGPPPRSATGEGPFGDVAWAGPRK
# KCNQ2 enhance: enhances the rat KCNQ2 potassium channel; O88943; CHO-K1 KCNQ2, FluxOR thallium flux fluorescence; stronger effect = higher value; B-score at 10 µM; 310,000 compounds, 0.54% hits; AID 2239;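 active = fluorescence ratio B-score at least 3 SD of library B-scores, with initial fluorescence B-score within 3 of them, cut at about 5.3 in these data; same plate scores as AID 2156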;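 also: B-score of peak minus minimum over baseline fluorescence ratio after K+ and Tl+ stimulus; positive B-score means potentiation of KCNQ2 with more thallium influx and brighter signal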
# Numbers without * were called inactive; i = inactive; x = not tested or not shown.
SMILES,KCNQ2 block,KCNQ2 enhance
Cc1ccc(NC(=O)CSCC(=O)OCc2cc(=O)oc3cc(O)ccc23)c(C)c1,i,x
CC(Sc1nc2ccccc2n1C)C(=O)NC(c1ccccc1)c1ccccc1 (stereo not given),-6.13*,-6.13
Cc1ccc(/C=N/n2c(COc3ccccc3)n[nH]c2=S)cc1,i,x
Cc1noc(C)c1C(=O)Nc1nc2ccc(Cl)cc2s1,i,2.31
CC(NCC(O)COCCC12CC3CC(CC(C3)C1)C2)c1ccccc1 (stereo not given),-7.7*,-7.7
Cc1noc(C)c1CSc1nc2[nH]ncc2c(=O)n1-c1ccccc1,i,x
COc1ccc(CNC(=O)C2CCCN(S(=O)(=O)c3ccccc3)C2)cc1 (stereo not given),i,x
CCCn1nnnc1NCc1cccc(OC)c1,i,x
O=C(c1cc(C(=O)N2CCOCC2)c2nc3ccccc3n2c1)c1ccccc1O,i,x
O=C(Cn1c(=S)[nH]c2ncccc2c1=O)NCCc1ccccc1,i,0.9
O=C(Cc1ccccc1)Nn1c(-c2ccccc2)nc2ccccc2c1=O,i,8.36*
Cc1cc(C)c2c(N)c(C(=O)NN3CC(=O)N(c4ccccc4)CC3=O)sc2n1,i,1.64
CCCN(CCC)c1nc(C#N)nc(N(CCC)CCC)n1,-7.93*,-7.93
CCC(CC)C(=O)Nc1ccc(C(=O)Nc2cc(C)on2)cc1,i,1.06
O=S(=O)(c1ccc(OC(F)(F)F)cc1)N1CCCC(c2ccccc2)C1 (stereo not given),-5.72*,-5.72
CCNC(=O)NC(=O)C(C)OC(=O)CCCSc1nc2ccccc2s1 (stereo not given),i,x
Cc1ccc(S(=O)(=O)Nc2cccc3ncccc23)s1,i,5.98*
Oc1ccc(-c2nc(-c3ccc(O)c(O)c3)cs2)cc1,-5.56*,-5.56
CCOC(=O)C1CCCN(C(=O)c2cc3cc(OC)c(OC)cc3[nH]2)C1 (stereo not given),i,x
CN1CCN(S(=O)(=O)c2ccc(NC(=O)COc3ccccc3Cl)cc2)CC1,i,x
CCN(CC)C(=O)CSc1nc(-c2ccc(C)cc2)nc2c1COC(C)(C)C2,-7.42*,-7.42
CCOC(=O)C1(Cc2ccccc2C)CCCN(Cc2ccc(NC(C)=O)cc2)C1 (stereo not given),i,2.32
OCC1(CCc2ccccc2)CCCN(CCCC(F)(F)F)C1 (stereo not given),i,x
CCC(C)NC(=O)CC(c1ccccc1)c1cc(C)ccc1O (stereo not given),i,0.08
C=CCn1c(COc2ccccc2)nnc1SCC(=O)N/N=C/c1ccc(C)cc1,i,x
SMILES,KCNQ2 block,KCNQ2 enhance
Cc1ccc(-c2nnc(N3CCOCC3)c3ccccc23)cc1S(N)(=O)=O,i,0.4
CCOc1ccc(N2C(=O)CC(NC3CCN(C(=O)c4ccc(F)cc4)CC3)C2=O)cc1 (stereo not given),i,x
COc1cc(/C=C(/C(=O)c2cccs2)c2nc3ccccc3[nH]2)ccc1O,-7.63*,-7.63
COc1ccc(C(=O)O)cc1S(=O)(=O)Nc1ccccc1Cc1ccccc1,i,0.01
COCCn1cnc2c1c(=O)n(Cc1ccc(C#N)cc1)c(=O)n2Cc1ccccc1,i,x
CC(Oc1ccc(F)cc1)C(=O)Nc1cc(S(=O)(=O)N2CCOCC2)ccc1N1CCCCC1 (stereo not given),-8.14*,-8.14
CCC(C)n1c(=S)[nH]c2ccccc2c1=O (stereo not given),i,6.78*
O=C1OCCC1Sc1nc2ccccc2c(=O)n1Cc1ccc(F)cc1 (stereo not given),i,6.28*
CCCCC(=O)Nc1ccc2c3c(cccc13)CC2,i,18.5*
CCCCCCC1/C(=N\NC(=O)c2ccccc2)CCC1C(=O)OC (stereo not given),i,0.6
Cc1cc(C)cc(OCC(=O)Nc2ccc3c4c(cccc24)CC3)c1,i,0.25
COc1ccc(C/C(N)=N/OC(=O)CCc2ccccc2)cc1,i,x
CCN(CC)S(=O)(=O)c1ccc(N2CCCCC2)c(NC(=O)/C=C/c2cc(OC)c(OC)c(OC)c2)c1,-6.41*,-6.41
Cc1ccc(/C=C/C(=O)N2CCN(c3ccc(F)cc3)CC2)o1,i,x
CCCCC(C(=O)NC1CCCC1)N(Cc1ccco1)C(=O)Cn1nnc(-c2ccc(F)cc2)n1 (stereo not given),-7.24*,-7.24
CC(/C=C1\SC(=S)N(NS(=O)(=O)c2ccc(C)cc2)C1=O)=C\c1ccccc1,i,21.4*
O=C(CCCCCCC(=O)NCc1ccccc1)NCc1ccccc1,i,0.55
CC1=C(C)C(=O)C(CCCCC#CCCCC#CCO)=C(C)C1=O,-6.83*,-6.83
O=C(CN1CCCC1)N1c2ccccc2Sc2ccccc21,i,1.95
